Screening results from PubChem.
Shown are actives, neighbours in structure and some others; about 3% of the full set was active somewhere.
Measles CPE: protection of cells from measles virus. Measles virus-infected cells, CPE protection, absorbance. protection (pct of control), % at 4 µM. hit rate 1.5% among 140,000. AID 841; in the data active = protection mostly above about 24%, no sharp cut-off; inactive = mostly below about 26%
Insulin prom inh: TRM-6 insulin promoter activity inhibition; TRM-6 cells (human fetal islet line), insulin promoter-eGFP reporter, imaging; reporter expression induced with tamoxifen; inhibition, % at 2 µM; hit rate 0.9% among 130,000;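 active = inhibition above the mean plus 3 SD, with well images judged a real hit on visual review, cut at about 60% in these data, passing the limit was not always enough; inconclusive = inhibition over the cutoff but images rejected on review; inactive = inhibition not above the cutoff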
sdo1 growth: sdo1-depleted yeast growth rescue; S. cerevisiae sdo1-depleted JHY4D growth rescue, OD600 30 h; active compounds read high; pdr5 snq2 efflux-pump mutant strain; z-score at 10 µM; hit rate 0.21% among 140,000;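 active = z-score above 3 at both the 24 hr and the 30 hr optical density reads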
ROMK primary: modulates human ROMK potassium channel activity | P48048 | Tet-inducible ROMK, thallium flux fluorescence; actives lie on both sides | B-score at 10 µM | hit rate 2% among 130,000 | AID 1918;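 active = signal ratio slope over the read window, or its plate-corrected B-score, at least 3 SD from the plate mean, either direction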;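 note: B-score of the F/F0 ratio slope over 7 to 12 s after thallium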
Target sequence (P48048 whole entry, looked up): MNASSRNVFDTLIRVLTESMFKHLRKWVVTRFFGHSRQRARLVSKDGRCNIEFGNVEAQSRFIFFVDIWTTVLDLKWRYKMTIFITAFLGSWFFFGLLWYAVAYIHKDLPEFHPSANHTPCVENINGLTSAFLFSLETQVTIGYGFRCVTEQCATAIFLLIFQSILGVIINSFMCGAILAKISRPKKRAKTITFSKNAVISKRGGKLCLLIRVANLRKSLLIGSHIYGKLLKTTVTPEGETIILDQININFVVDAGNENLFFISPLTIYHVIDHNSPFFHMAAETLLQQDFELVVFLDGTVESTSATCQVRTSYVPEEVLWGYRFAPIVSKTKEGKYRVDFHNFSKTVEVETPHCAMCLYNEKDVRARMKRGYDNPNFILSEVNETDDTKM
A number is an active result; . = inactive; ? = inconclusive; / = not tested or not shown.

SMILES	Measles CPE	Insulin prom inh	sdo1 growth	ROMK primary
OC(CNCC1CCCO1)Cn1c2ccc(Cl)cc2c2cc(Cl)ccc21 (configuration not stated)	.	.	.	/
CS(=O)(=O)N(CC(=O)Nc1ccc2c(c1)OCO2)c1ccc2c(c1)OCO2	.	/	.	.
CCS(=O)(=O)N1Cc2ccccc2CC1C(=O)N1CCN(c2ccccc2)CC1 (configuration not stated)	62	.	.	/
O=C(CCl)Nc1cc(-c2ccccc2)nn1-c1ccccc1	.	87	.	/
c1coc(-c2nc3ccccc3nc2-c2ccco2)c1	40.6	/	.	/
Cc1ccc[n+](CC(=O)Nc2cc(C(F)(F)F)ccc2Cl)c1	.	/	.	/
O=C(O)CNC(=O)C12CC3CC(CC(Cl)(C3)C1)C2	/	.	/	.
CCOC(=O)C1CCN(C(=O)CS(=O)Cc2nc(-c3ccc(C)cc3)oc2C)CC1 (configuration not stated)	46	/	.	/
Cc1ccc(Cl)cc1NC(=O)Cn1cccc1	70	.	.	/
CC(C)OCCCNS(=O)(=O)c1ccc2ccccc2c1	30	.	.	.
O=C(Nc1cccc(Cl)c1)/C(=C\c1cccnc1)NC(=O)c1ccco1	/	67	/	.
O=C(c1ccco1)N1CCN(c2nnc(-c3ccccc3)c3ccccc23)CC1	.	.	.	.
CC1(C)CC(=O)C(C=NCCCO)=C(O)C1	.	.	.	.
O=C1CC(/C=C/c2ccccc2)(C(=O)NC2CCCC2)N1c1ccc(S(=O)(=O)N2CCCC2)cc1 (configuration not stated)	.	.	.	.
CCn1ncc(Br)c1C(=O)Nc1ccc(F)cc1F	.	.	.	/
Cn1ncc2c(Nc3ccc(-c4ccccc4)cc3)ncnc21	75.4	/	.	/
COc1ccc(-c2nc(NC3=NCCCCC3)sc2C)cc1	/	/	/	.
CN(Cc1ccccc1)c1ccc(S(=O)(=O)N2CCC(C(=O)O)CC2)cc1[N+](=O)[O-]	/	/	/	.
O=C(NCCCn1ccnc1)C(Cc1ccccc1)N1C(=O)c2ccccc2C1=O (configuration not stated)	.	/	.	.
C/C(=N\NC(=S)Nc1cc(S(=O)(=O)N2CCOCC2)ccc1Cl)c1ccccc1F	.	.	.	.
CSc1nnc(-c2ccc(F)cc2)o1	.	.	.	/
CCOC(=O)c1cc(=O)n2nc(-c3ccccc3F)nc2s1	.	86	.	.
O=C(Nc1cccc(C(F)(F)F)c1)/C(=C/c1ccco1)NC(=O)c1cccs1	.	/	.	/
Cc1nn(C2CCS(=O)(=O)C2)c(Cl)c1/C=C/C(=O)OCC(=O)c1c[nH]c2ccccc12 (configuration not stated)	.	.	.	.
Cc1ccc(OCC(=O)N/N=C/c2cccn2C)cc1	.	71	.	/
SMILES	Measles CPE	Insulin prom inh	sdo1 growth	ROMK primary
Cn1c(C(=O)NCc2ccccc2)cc2oc3ccccc3c21	73.2	.	.	.
CCNS(=O)(=O)c1ccc(C)c(-n2cnnn2)c1C	.	.	.	.
CCOC(=O)c1sc2nc(C)nc(NCCc3ccccn3)c2c1C	/	94	/	.
O=c1c(Cl)c(NCc2ccc(F)cc2)cnn1C12CC3CC(CC(C3)C1)C2	36	.	.	.
Cc1ccccc1Cn1ccc(NC(=O)c2nn(C)cc2[N+](=O)[O-])n1	.	84.6	.	.
Cc1ccc(S(=O)(=O)N2CCC(C(=O)OCc3ccc([N+](=O)[O-])cc3)CC2)cc1	.	.	.	/
S=C(Nc1ccccc1)N1CCN(c2ccc(N3CCOCC3)nn2)CC1	/	75.0	/	.
CC(C)C(=O)Nc1ccc(C(=O)N2CCCCCC2)cc1	39.0	.	.	.
OCCSc1nc(-c2ccccc2)nc2ccc(F)cc12	/	/	/	.
CCn1ncc(Br)c1C(=O)N(C)C12CC3CC(CC(C3)C1)C2	.	/	.	-4.5
Cc1nn(C2CCS(=O)(=O)C2)c(Cl)c1/C=C/C(=O)OCC(=O)c1cc(C)n(-c2ccc(F)cc2)c1C (configuration not stated)	46	.	.	/
Cc1cccc2sc(NC(=O)Cn3cccc3)nc12	77	/	.	/
Cc1ccccc1OCC(=O)N(Cc1nc(-c2ccccc2)no1)C(C)C	.	.	.	/
CCN(CC)C(=O)Oc1ccc2ccccc2c1Br	/	.	/	.
CCc1ccc2[nH]c(C(=O)Nc3ccc4c(c3)OCO4)cc2c1	/	/	/	.
Cc1nn(C)c(C)c1NC(=O)c1ccnn1C	.	72	.	/
COc1ccccc1NC(=O)CN1CCN(CC(=O)Nc2ccc(Cl)c(C(F)(F)F)c2)CC1	.	.	.	-2.46
Cc1cc([N+](=O)[O-])ccc1NC(=O)Cc1ccc(F)cc1	53	.	.	/
O=c1c2ccccc2nc2n1C(CSc1ccc(F)cc1)CS2 (configuration not stated)	/	.	/	.
CCOc1ccc(/C(O)=C2/C(=O)C(=O)N(CC3CCCO3)C2c2ccc(C)o2)cc1 (configuration not stated)	46	.	.	/
COc1ccc(CNC(=S)Nc2cccc(C)c2)cc1	39.6	.	.	.
Cc1c(CNC(=O)c2cnn3c2NC(c2ccc(Br)cc2)CC3C(F)(F)F)cnn1C (configuration not stated)	.	81	.	.
